# Active and inactive are the calls of the source. How the source made its calls: active means hit-call score of the fitted dose curve at least 0.9, where 1 is the maximum; inactive means score below 0.9.
# Read-out: growth arrest and DNA damage 45 (GADD45A), GADD45A (gene 1647)
# Test: LTEA_HepaRG_GADD45A: Life Technologies and Expression Analysis (LTEA) Assay for growth arrest and DNA damage 45 (GADD45A) using HepaRG (AID 2283458)
# Conditions: mRNA level, 48 h; actives raise or lower the signal
# Protocol: LTEA_HepaRG is a cell based, multiplexed-readout assay that uses HepaRG, a human liver cell line, with measurements taken at 48 hours after chemical dosing on a 96-well plate.LTEA_HepaRG_GADD45A is one of 102 assay component(s) measured in the LTEA HepaRG cell culture assay. It is a marker of Oxidative Stress.Data from the assay component LTEA_HepaRG_GADD45A was analyzed into 1 endpoint. This assay endpoint, LTEA_HepaRG_GADD45A, was analyzed with bidirectional fitting relative to DMSO as the negative control and baseline of activity. Using a type of inducible reporter, measures of mRNA induction for gain or loss-of-signal activity can be used to understand regulation of transcription factor activity. To generalize the intended target to other relatable targets, this assay endpoint is annotated to the cell cycle intended target family, where the subfamily is Oxidative Stress.
# A total of 1060 chemcials from the ToxCast library were tested in eight-point concentration-response experiments. Cell culture and cytotoxicity assays were conducted at Thermo Fisher Scientific's Custom Services facility (Madison, WI). A single lot of human HepaRG cells (Thermo Fisher Scientific, Frederick, MD) was used for the cell culture experiments. 96-well format collagen type I coated plates of human HepaRG cells were prepared using established methods. Briefly, cryopreserved HepaRG cells were thawed, plated at a density of approximately 100,000 cells/well in HepaRG Thaw, Plate, and General Purpose media (HPRG770, Thermo Fisher Scientific), and incubated for 48 hours. 0.5% DMSO was selected as vehicle control to balance the requisite need of DMSO in HepaRG cultures to maintain differentiation (for example, baseline metabolism, proportions of hepatocytes vs. cholangiocytes), while enabling further hepatic receptor pathway activation (for example, PXR and CAR) in response to chemical exposure. 48 hours after plating, the culture medium was replaced with HepaRG Serum-Free Incudtion Media. Cells were exposed to each test chemical in duplicate and maintained in CO2 incubators for another 48 hours. Chemical plates were thawed to room temperature and 200x concentrations of treatment groups were prepared. 8-point conentration-reponse curves were made with the highest exposure at 100 uM, followed by half-log dilutions, all in 0.5% DMSO. Each test plate contained variouse controls, induction positive controls (1mM phenobarbital), cytotoxicity positive controls ([…] aflatoxin B1), vehicle controls (0.5% DMSO), and total lysis controls (0.5% DMSO). Cell morphology images were taken using an Essen IncuCyte FLR automated microscope, with six 96-well plates imaged in about 24 minutes. Images were captured and exported and JPEG files. Spent culture media was transfered to black-well plates for the LDH assay, and remaining media was sorted at -80 C for later use. Cells were treated with RLT buffer and frozen until shipped for gene expression analysis. Total RNA was isolated from the cell suspension in 75 uL of Buffer RLT (Qiagen, Germantown, MD 20874) by Quintiles/Expression Analysis (Durham, NC) using a custom isolation procedure. Total RNA from each plate well was transferred to a preamplification plate. Fluidigm's 96.96 Dynamic ArrayTM (Fluidigm, Amsterdam, the Netherlands) technology was used for gene expression analyses by quantitative reverse transcription polymerase chain reaction (qRT-PCR, performed by Quintiles/Expression Analysis, Durham, NC)89. Standard TaqManTM Assays (Applied Biosystems/ThermoFisher Scientific, Foster City, CA) were used to assess the expression of 93 genes selected based on their selectivity and sensitivity to important hepatic receptors known to be modulated by environmental chemicals; importance in human hepatocyte functionality; and hepatotoxicity. […]
Structure (SMILES),outcome,AC50
C=CCc1ccc2c(c1)OCO2,inactive,
CCCCCCCCn1sccc1=O,inactive,
Clc1ccc(Cl)c(Cl)c1,,9.92 µM (active)
CCOc1cccc(C2(N3CCN(c4ccccc4)CC3)CCC(C)CC2)c1 (stereo not given),inactive,
O=[N+]([O-])C(Br)(CO)CO,inactive,
O=Cc1ccco1,inactive,
COC(=O)Nc1nc2ccccc2[nH]1,inactive,
Cc1ccc(N)cc1,inactive,
[As]#[In],inactive,
O=C(Nc1ccccc1)c1ccccc1I,inactive,
Cn1cc(-c2ccccc2)c(=O)c(-c2cccc(C(F)(F)F)c2)c1,inactive,
O=P(OCCCl)(OCCCl)OCCCl,inactive,
Oc1ccc2ccc3cccc4ccc1c2c34,inactive,
C[N+](C)(C)CC1CO1 (stereo not given),inactive,
COc1cc(C=O)cc2c1[C@H](COC(N)=O)[C@]1(OC(C)=O)ON2C[C@H]2[C@@H]1N2C(C)=O,,0.579 µM (active)
Nc1ccc(N=Nc2ccccc2)cc1,inactive,
Oc1ccccc1Cl,inactive,
O=C(O)C1C2CCC(O2)C1C(=O)O (stereo not given),inactive,
CN(C)c1ccc(C(=O)c2ccc(N(C)C)cc2)cc1,inactive,
CN(C)C(=O)Nc1ccc(Cl)cc1,inactive,

Structure (SMILES),outcome,AC50
Nc1cc(Cl)cc(C(=O)O)c1Cl,inactive,
c1ccc2c(c1)-c1cccc3cccc-2c13,inactive,
CC(C)(C)C(O)(CCc1ccc(Cl)cc1)Cn1cncn1 (stereo not given),inactive,
Nc1ccc([N+](=O)[O-])cc1,inactive,
CCOC(=O)[C@]1(c2ccccc2)Oc2ccccc2[C@@H]1N,,76.2 µM (active)
ClC1=C(Cl)[C@]2(Cl)[C@H]3[C@H]([C@@H]4C=C[C@H]3C4)[C@@]1(Cl)C2(Cl)Cl,inactive,
CC(O)CCO (stereo not given),inactive,
CCC12COCN1COC2,inactive,
Nc1ccc(Cc2ccc(N)cc2)cc1,inactive,
CCCCCCCCCCCCCN1CC(C)OC(C)C1 (stereo not given),inactive,
CC(C)(C)OOC(C)(C)CCC(C)(C)OOC(C)(C)C,inactive,
N#CC(Br)Br,inactive,
Nc1ccc(Oc2ccc(N)cc2)cc1,inactive,
Cc1ccc(N=C=O)cc1N=C=O,inactive,
OCCOCCO,inactive,
CO[C@@H]1[C@H](OC(=O)NC(=O)CCl)CC[C@]2(CO2)[C@H]1[C@@]1(C)O[C@@H]1CC=C(C)C,inactive,
COP(=S)(OC)SCN1C(=O)c2ccccc2C1=O,inactive,
ClCCOCCCl,inactive,
O=[N+]([O-])c1ccc(Oc2ccc(Cl)cc2Cl)cc1,inactive,
CNC(=O)Oc1cccc2c1OC(C)(C)C2,,0.0409 µM (active)

# From PubChem BioAssay (EPA / NIEHS)
